This note sets out measurements from PubChem BioAssay AID493170 (National Center for Advancing Translational Sciences (NCATS), 2011).

Inconclusive results are not listed. Where a call stands in place of a potency, no number is given. Calls of active or inactive are those of the source. The call rests on the fitted dose curve; in most records, active means well fitted inhibition curve with a large enough effect; inconclusive means small, poorly fitted or top-dose-only effect, or effect the other way; inactive means flat fitted curve, though single readings scatter.
Potency means the concentration at half of the fitted maximal effect.

Ubiquitin carboxyl-terminal hydrolase 2 (Homo sapiens), sequence (O75604 whole entry, looked up): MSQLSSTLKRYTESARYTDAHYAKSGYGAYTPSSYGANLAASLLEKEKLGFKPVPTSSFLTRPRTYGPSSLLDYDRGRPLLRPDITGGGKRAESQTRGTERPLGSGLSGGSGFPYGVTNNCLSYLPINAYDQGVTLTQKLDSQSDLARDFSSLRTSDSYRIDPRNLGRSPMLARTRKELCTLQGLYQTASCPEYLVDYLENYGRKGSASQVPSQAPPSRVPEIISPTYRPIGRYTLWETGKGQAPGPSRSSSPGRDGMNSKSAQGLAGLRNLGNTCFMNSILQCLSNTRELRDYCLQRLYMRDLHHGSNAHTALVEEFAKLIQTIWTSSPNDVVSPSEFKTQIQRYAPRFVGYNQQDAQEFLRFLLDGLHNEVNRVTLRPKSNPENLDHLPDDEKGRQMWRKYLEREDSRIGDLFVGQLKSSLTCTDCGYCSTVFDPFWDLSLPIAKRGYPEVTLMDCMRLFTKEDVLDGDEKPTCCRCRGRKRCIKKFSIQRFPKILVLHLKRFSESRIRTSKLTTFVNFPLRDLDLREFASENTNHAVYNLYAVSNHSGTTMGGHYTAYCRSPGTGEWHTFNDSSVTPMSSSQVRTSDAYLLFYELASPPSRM

This experiment deals with Ubiquitin carboxyl-terminal hydrolase 2 (Homo sapiens) (UniProt O75604). Description: Ub-rhodamine 110 based assay for inhibitors Ubiquitin-specific Protease USP2a. Further: nearly all actives have a fitted effect of over 50% in size. Particulars: USP2a Ub-rhodamine110 cleavage, fluorescence; series mostly up to 38.3 µM. The gist of the method:
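5 nM USP2a preincubated with compounds for 30 min at RT in 20 mM Tris-HCl pH 8.0, 2 mM CaCl2, 2 mM beta-mercaptoethanol, 0.05% CHAPS. Cleavage of 150 nM Ub-rhodamine 110 read kinetically (Ex 485/Em 531) for 7 min.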
In the case of `COc1ccc(CC(=O)c2ccccc2C(=O)O)cc1`, the Potency result is “inactive”.
With `Cc1ccccc1OCCn1nc(C(=O)O)c2ccccc2c1=O`, the Potency result was “inactive”.
In the case of `COC(=O)[C@@]12CCCCN1[C@H](c1ccc(-c3ccc(Cl)c(Cl)c3)cc1)[C@H]1C(=O)N(C)C(=O)[C@H]12` it was “inactive”; in that of `COc1cc(C(=O)OC2CCCCC2=O)cc(OC)c1C` (stereo not drawn), 11.2 µM (active).
The value for `Cc1cc(=O)n2[nH]c(-c3sccc3-n3c(C)ccc3C)cc2n1` was 10 µM (active); that for `CSCCC(NC(=O)c1cc(C(C)(C)C)oc1C)C(=O)O` (stereo not drawn) was “inactive”; that for `O=C(NCCC1=CCCCC1)C1CCCN(S(=O)(=O)c2cnc[nH]2)C1` (stereo not drawn) was “inactive”.
In the case of `O=C(c1ccccc1N(Cc1ccccc1)S(=O)(=O)c1ccccc1)N1CCOCC1` it was “inactive”.
With `O=C(c1cccc(F)c1)N1CCN(S(=O)(=O)c2ccccc2)CC1`, the Potency result is “inactive”.
Take `C[C@H](CO)N1C[C@H](C)[C@@H](CN(C)S(=O)(=O)c2cccs2)Oc2c(NC(=O)Nc3ccc4c(c3)OCO4)cccc2C1=O`: the Potency entry was “inactive”.
The value for `Cc1ccc([C@@H]2CC=C(C(=O)O)[C@H](c3ccc(C(C)(C)C)cc3)N2S(=O)(=O)c2ccc(C)cc2)cc1` was 10 µM (active); that for `Cc1nc2ccccc2c2oc(C(=O)NCCN3CCN(C)CC3)cc12` was “inactive”; that for `CCC1=[N+](CC(=O)c2ccc(Br)cc2)CCn2c(C)ccc21` was “inactive”.
In the case of `O=C(Cc1cc(=O)[nH]c(=O)[nH]1)NCC1CCCO1` (stereo not drawn) it was “inactive”; in that of `Cn1nc(CC(=O)NCc2ccc(F)cc2)c2ccccc2c1=O`, “inactive”.
In the case of `C#CCOCCOCCOCCNc1nc(N2CCN(C(=O)CCCCCCCCCCNC(=O)Cn3cc(CCCCCN)nn3)CC2)nc(N2CCN(C(=O)CCCCCCCCCCNC(=O)[C@H](CO)n3cc(CCCCCN)nn3)CC2)n1` it was “inactive”; in that of `N#Cc1c(SCC(=O)Nc2nc3ccccc3s2)sc2c(O)cc(=O)[nH]c12`, 8.91 µM (active).
With `Cc1ccc(Nc2nc(N)nc(CN3CCN(C(=O)c4ccco4)CC3)n2)cc1Cl`, the Potency entry was “inactive”.
In the case of `O=C(CCCN1C(=O)c2ccccc2C1=O)NC1=NCCS1` it was “inactive”.
For `CCC(C)c1ccc(O)c(N)c1` (stereo not drawn), the Potency entry was “inactive”.
The value for `O=C(O)/C=C/c1ccc(S(=O)(=O)Nc2ccccc2C(=O)Nc2ccc(F)cc2)cc1` was “inactive”; that for `CCN=C1SC(C(=O)Nc2cccc(OCC)c2)CC(=O)N1CC` (stereo not drawn) was “inactive”.
The value for `COc1ccc2[nH]c(=O)c(CN(Cc3ccco3)Cc3nnnn3Cc3ccccc3)cc2c1` was “inactive”.
